Screens deposited in PubChem BioAssay by National Center for Advancing Translational Sciences (NCATS).
Hits are enriched below; roughly 2.2% of the tested compounds scored in any of these assays.
HepG2 viability – kills HepG2 cells in TGF-b inhibitor counter-screen; HepG2 CAGA-GFP viability, ATP luminescence, 18 h; Potency, µM (series often up to 46.1 µM), usual class: cytotoxic; hit rate 0.76% among 410,000; AID 588856
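HepG2 CAGA-GFP cells (1000/well, DMEM with 1% FBS) received compound, then TGF-beta at 500 pg/mL final, and were incubated 18 hours at 37 degrees C. Viability was read by CellTiter-Glo luminescence. Media-only wells were set as complete cell-killing and DMSO as no toxicity.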
mIDH1 inhibitor – inhibitors of human mutant IDH1 R132H; IDH1-R132H enzyme, NADPH consumption, diaphorase/resazurin fluorescence; O75874; AID 602179; hit rate 0.093% among 390,000; Potency, µM (top dose mostly 76.6 µM), usual class: inhibitors; further: nearly all actives have a fitted effect of over 65% in size
Target sequence (O75874 whole entry R132H, stated change not applied): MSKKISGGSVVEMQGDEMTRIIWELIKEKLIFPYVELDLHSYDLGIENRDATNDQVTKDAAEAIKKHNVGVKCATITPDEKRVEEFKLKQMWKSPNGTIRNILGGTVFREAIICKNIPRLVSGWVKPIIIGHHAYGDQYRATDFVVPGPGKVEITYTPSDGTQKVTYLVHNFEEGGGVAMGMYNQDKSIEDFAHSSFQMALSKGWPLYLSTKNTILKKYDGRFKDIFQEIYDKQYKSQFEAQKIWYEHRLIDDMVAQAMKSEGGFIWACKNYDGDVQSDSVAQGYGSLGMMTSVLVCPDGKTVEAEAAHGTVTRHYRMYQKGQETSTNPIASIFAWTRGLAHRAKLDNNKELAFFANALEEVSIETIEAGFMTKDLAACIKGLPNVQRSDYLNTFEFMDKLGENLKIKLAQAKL
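IDH1-R132H (0.5 ug/mL dispensed) in pH 7.5 Tris buffer was preincubated 30 min with compound, then given a substrate mix of 0.016 mM NADPH and 2 mM alpha-KG for 80 min at room temperature; remaining NADPH was read by diaphorase/resazurin fluorescence.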
ATXN2 expr inh – ATXN2 expression inhibition | hit rate 0.72% among 360,000 | AID 1745845 | HEK-293 ATXN2-luciferase reporter, luminescence, 24 h | Potency, µM (doses to about 57 µM), actives largely listed as inhibitors; further: nearly all actives have a fitted effect of over 55% in size
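ATXN2-luciferase reporter cells (luciferase flanked by upstream and downstream ATXN2 gene portions) were treated 24 h at 37 °C with compounds at up to 57 uM. SteadyGlo luminescence gave expression; GF-AFC fluorescence gave viability.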
TGFb inhibitor – inhibitors of TGF-b signaling; hit rate 1.2% among 410,000; Potency, µM (highest dose often 46.1 µM), hits mostly inhibitors; HepG2 CAGA-GFP TGF-b/SMAD3 reporter, GFP fluorescence, 18 h; TGF-beta stimulated, 500 pg/mL final; AID 588855; further: nearly all actives have a fitted effect of over 65% in size
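GFP signal (ex488/em500-530) from TGF-beta-stimulated HEPG2 CAGA-GFP cells, 500 pg/mL final, 18 h at 37 degrees C in DMEM plus 1% FBS, normalized to unstimulated and DMSO-stimulated controls.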
LDHA inh – blocks human lactate dehydrogenase A. P00338. AID 1347041. hit rate 0.15% among 480,000. activity change, % (values are at about 110 or 230 µM). purified LDHA, NADH/diaphorase-resazurin fluorescence; stronger effect = lower value; in the data active means activity change below about -30%; inconclusive means mostly about -25% to -30%
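Human LDH5 (2 nM) was incubated with 0.06 mM NADH and 0.2 mM pyruvate for 5 min at room temperature in Tris pH 7.4. Remaining NADH was coupled through diaphorase/resazurin, and resorufin fluorescence was read at 0 and 20 min.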
S2 tox – reduces viability in counter-screen for ATXN expression inhibitors; S2 cells (HEK-293 line with an ATXN2-luciferase reporter) viability, CellTiter-Fluor protease fluorescence, 24 h; Potency, µM (doses to about 56.7 µM), most hits filed as cytotoxic; hit rate 0.49% among 400,000; further: nearly all actives have a fitted effect of over 40% in size
Numbers stand for hits; - = inactive; ? = inconclusive; . = no result shown; ! = not active in a repeat. Unless noted, the call rests on the fitted dose curve; in most records, active means well fitted curve in the direction sought with a large enough effect; inconclusive means small, poorly fitted or top-dose-only effect, or another doubt; inactive means no such curve, though single readings can be large; an effect the other way counts as inactive or inconclusive.

SMILES	HepG2 viability	mIDH1 inhibitor	ATXN2 expr inh	TGFb inhibitor	LDHA inh	S2 tox
Cc1ccc(Nc2cc(C)nc(NCc3ccccc3)n2)cc1	-	-	.	?	-	-
O=C(Nc1ccccc1NS(=O)(=O)c1ccc(F)cc1)C1CCCC1	-	-	-	-	-	-
CC(=O)Oc1ccc2c(C)cc(=O)oc2c1C(=O)c1ccccc1	-	-	-	-	-34.6	-
CCC(=O)Nc1ccc2oc(-c3cccc(C)c3)nc2c1	20µM	-	-	-	-	-
O=C(NCC1CCCN1S(=O)(=O)c1cccs1)C(=O)Nc1cccc(F)c1 (centres undefined)	-	-	-	-	-	-
Cc1ccc(NC(/C=C/N(C)C)=C/C(=O)C(F)(F)F)c(C)c1	-	-	-	20µM	-	-
O=C1C=CC(=O)N1c1ccc(O)cc1	7.9µM	-	.	?	-	-
CCOc1ccc(/C=N/OCC(=O)NC(c2ccccc2)c2ccccc2)cc1	-	-	-	22µM	-	-
CC(=O)Nc1ccc(NC2=CC(=O)c3ccccc3C2=O)cc1	-	-	-	?	-	-
CCCN1CCN(CCCNC(=O)c2cc3c(s2)-c2c(C)cccc2OC3)CC1	11µM!	-	?	?	-	?
CCOC(=O)c1cnc2c(Cl)cccc2c1Nc1ccccc1OCC	.	.	.	.	-	.
CC1=NN(c2nc(C)cc(C)n2)C(=O)C1Cc1ccc(Cl)cc1 (centres undefined)	.	.	.	.	-36	.
NC(=O)c1ccc(N=Cc2c(O)ccc3ccccc23)cc1	-	-	-	-	-	-
CN1CC[C@H](c2c(O)cc(O)c3c(=O)cc(-c4ccccc4Cl)oc23)[C@@H](O)C1	-	.	.	0.22µM	.	.
CCN1C(=NCc2cccc(Cl)c2)N[C@@H](c2cccc(C(F)(F)F)c2)C(C(=O)OC)=C1C	-	.	.	14µM	-	.
CCOc1cc(CNCCc2ccc(S(N)(=O)=O)cc2)cc(Cl)c1OCc1ccccc1	-	-	20µM	?	-	.
CCc1ccc(S(=O)(=O)/N=C2/C=C(Sc3ncn[nH]3)C(=O)c3ccccc32)cc1	2µM	-	15.8µM	1.41µM	-	?
Cc1cc(C)n(CCc2nc3c4ccccc4nc(SCc4ccc(Cl)cc4)n3n2)n1	-	-	-	-	-	-
NC(=O)CNC(=O)c1ccc(CNCc2ccc(C(F)(F)F)cc2)cc1	.	.	.	.	-	.
O=C(NC(=S)Nc1cccnc1Cl)c1ccc(Cl)cc1	-	-	-	-	-	-
O=C(Nc1ccc(Nc2ccncc2)cc1)c1ccc([N+](=O)[O-])cc1	17.8µM	-	.	17.8µM	-	?
N#Cc1sc2nc(N3CCCCC3)c3c(c2c1N)CCCC3	-	-	-	11µM	-	-
CC(C)c1ccc(C(CC(=O)c2ccc(Cl)cc2)S(=O)(=O)c2ccccc2)cc1 (centres undefined)	.	.	.	.	-	.
O=C1c2ccccc2C(=O)c2[nH]c(=O)[nH]c21	1.4µM	-	?	1µM	-	.
Cc1ccc(C(=O)NCc2nc(-c3ccc(C)cc3)oc2C)cc1	.	.	.	.	-	.
O=C(NC(c1ccc(F)cc1)c1cnccn1)C1CCN(CCOc2ccc(Cl)cc2Cl)CC1 (centres undefined)	-	.	?	?	-	?
Cc1cc(-c2ccccc2)nc(N/N=C/c2ccc(O)cc2)n1	-	-	-	-	-	-
Cc1ccc(S(=O)(=O)/N=C2/C=C(C3C(=O)CC(C)(C)CC3=O)C(=O)c3ccccc32)cc1	-	-	-	?	-	-
C=CCC[C@@H](Cc1ccc(F)cc1)C(=O)OC[C@@H](Cc1c[nH]c2ccccc12)NC(=O)[C@H](CC=C)CC(=O)N(CCO)Cc1ccccc1	-	-	?	?	-	.
COc1cc(-c2cnc3c(NC=O)cc(-c4cccc(C(F)(F)F)c4)cn23)cc(OC)c1OC	-	.	28µM	?	-	?
